# Reference: the supplement of paper PMC8728848
# Many of the other results were omitted from the sample, so the strongest signals are more common in it than they were.
# Columns and labels:
# Assay in all cases: glycan array binding signal (z-score within array); higher = stronger binding
# Details in all cases: glycan notation: IUPAC condensed, linker removed
# [1] = molecular target: GlcNAc(b1-3)Gal(b1-4)GlcNAc(b1-3)Gal(b1-4)GlcNAc(b1-2)[GlcNAc(b1-3)Gal(b1-4)GlcNAc(b1-3)Gal(b1-4)GlcNAc(b1-6)]Man(a1-6)[GlcNAc(b1-3)Gal(b1-4)GlcNAc(b1-3)Gal(b1-4)GlcNAc(b1-2)Man(a1-3)]Man(b1-4)GlcNAc(b1-4)[Fuc(a1-6)]GlcNAc
# Outline: (§1)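 The Consortium for Functional Glycomics database supplied 3228 glycan arrays, of which those lacking an available protein sequence were dropped. The binding signal, a within-array Z-score, was averaged across arrays of the same protein sequence and across linkers. Negative scores can be read as non-binding.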
# [2] = molecular target: GlcNAc(b1-3)Gal(b1-4)GlcNAc(b1-3)Gal(b1-4)GlcNAc(b1-3)Gal(b1-4)GlcNAc(b1-2)[GlcNAc(b1-3)Gal(b1-4)GlcNAc(b1-3)Gal(b1-4)GlcNAc(b1-3)Gal(b1-4)GlcNAc(b1-6)]Man(a1-6)[GlcNAc(b1-3)Gal(b1-4)GlcNAc(b1-3)Gal(b1-4)GlcNAc(b1-3)Gal(b1-4)GlcNAc(b1-2)Man(a1-3)]Man(b1-4)GlcNAc(b1-4)[Fuc(a1-6)]GlcNAc
# Outline: as §1
# [3] = molecular target: GlcNAc(b1-3)Gal(b1-4)GlcNAc(b1-6)[Gal(b1-3)]GalNAc
# Outline: as §1
# [4] = molecular target: GlcNAc(b1-3)[GlcNAc(b1-4)][GlcNAc(b1-6)]GlcNAc
# Outline: as §1
# [5] = molecular target: GlcNAc(b1-4)Gal(b1-4)GlcNAc
# Outline: as §1
# Kdn(a2-6)Gal(b1-4)GlcNAc = molecular target: Kdn(a2-6)Gal(b1-4)GlcNAc
# Outline: as §1
# [6] = molecular target: Man(a1-2)Man(a1-3)[Man(a1-2)Man(a1-6)]Man(a1-6)[Man(a1-2)Man(a1-2)Man(a1-3)]Man(b1-4)GlcNAc(b1-4)GlcNAc
# Outline: as §1
# [7] = molecular target: Man(a1-2)Man(a1-6)[Man(a1-3)]Man(a1-6)[Man(a1-2)Man(a1-2)Man(a1-3)]Man(b1-4)GlcNAc(b1-4)GlcNAc
# Outline: as §1
# [8] = molecular target: Man(a1-3)[Man(a1-6)]Man(a1-6)[Man(a1-3)]Man
# Outline: as §1
# [9] = molecular target: Neu5Ac(a2-3)Gal(b1-3)GlcNAc(b1-3)Gal(b1-4)GlcNAc
# Outline: as §1
# [10] = molecular target: Neu5Ac(a2-3)Gal(b1-4)GlcNAc(b1-3)Gal
# Outline: as §1
# [11] = molecular target: Neu5Ac(a2-3)Gal(b1-4)GlcNAc(b1-3)Gal(b1-4)GlcNAc(b1-6)[Gal(b1-3)]GalNAc
# Outline: as §1
# [12] = molecular target: Neu5Ac(a2-3)Gal(b1-4)[Fuc(a1-3)]GlcNAc(b1-3)GalNAc
# Outline: as §1
# [13] = molecular target: Neu5Ac(a2-3)Gal(b1-4)[Fuc(a1-3)]GlcNAc(b1-6)[Gal(b1-3)]GalNAc
# Outline: as §1
# Neu5Ac(a2-6)Gal(b1-4)Glc = molecular target: Neu5Ac(a2-6)Gal(b1-4)Glc
# Outline: as §1
# [14] = molecular target: Neu5Ac(a2-6)Gal(b1-4)GlcNAc(b1-2)Man(a1-3)[Neu5Ac(a2-3)Gal(b1-4)GlcNAc(b1-2)Man(a1-6)]Man(b1-4)GlcNAc(b1-4)GlcNAc
# Outline: as §1
# [15] = molecular target: Neu5Ac(a2-6)Gal(b1-4)GlcNAc(b1-3)Gal(b1-4)GlcNAc(b1-3)[Neu5Ac(a2-6)Gal(b1-4)GlcNAc(b1-3)Gal(b1-4)GlcNAc(b1-6)]GalNAc
# Outline: as §1
# [16] = molecular target: Neu5Gc(a2-3)Gal(b1-4)GlcNAc(b1-3)Gal(b1-4)GlcNAc(b1-2)Man(a1-3)[Neu5Gc(a2-3)Gal(b1-4)GlcNAc(b1-3)Gal(b1-4)GlcNAc(b1-2)Man(a1-6)]Man(b1-4)GlcNAc(b1-4)GlcNAc
# Outline: as §1
binder,measurement,setting,value
"BT4246 (Bacteroides thetaiotaomicron), Q89ZX5 (protein) MGSSHHHHHHENLYFQGHMASDYLDVVPPEQPNIDDAMSSPTRALGFLYSCYGGVSTDLPSAYLGEINSTTDEYVLPYSWNTDGYWGAYAFNTASSTNQDWLWGTTYQYIGQCYLFLQKLENAGSDIASDAEKEQWRAECQFLVAYYHFATLRRYGPIPITDSYIPMDTPTSEYNGRFHFDYCVDWIANQLDEAAKVLPANRTVTNEWGRATSTIAKAVKARLLLYAASPLWNGSFPYPNWQNENFETPGYGKALVSNTYDKSKWERALAACQEALTLATTSGDRELYDDDEYYSRQSLNLPFVPGVADVEDNKEFLKNVMKMRYAVSTRESEGNKEIIWGLSNQFDFYSRYPLRILKKSDGTWHAGYSGVSPTLYTFEHFYTANGKLPEKDLDFTPSSEWFESAGISSREDIIKLNVGREPRFYAWMAFDGGDYGTKFAAGSPLKLEMRNSEMHGYNPSLFNRDHSVTGFLTQKFVDPVTEFYTAGGSTSGTSAPTILFRLAELYLNVAECHAALGNTQEAIDALNPVRERAGIPKLTLADITNNMTIKDWVHNERFVELWNEGHRFFDVRRWAEGAKYFGANKREGLNAEVQSPTFEEFNKRTTVDAPYVWENRMYLNPVFYNEVYKNPQMVQAPGY",glycan array binding signal (z-score),[1],1.52
same,glycan array binding signal (z-score),[2],0.637
same,glycan array binding signal (z-score),[3],-0.339
same,glycan array binding signal (z-score),[4],-0.635
same,glycan array binding signal (z-score),[5],-0.482
same,glycan array binding signal (z-score),Kdn(a2-6)Gal(b1-4)GlcNAc,1.42
same,glycan array binding signal (z-score),[6],-0.169
same,glycan array binding signal (z-score),[7],1.59
same,glycan array binding signal (z-score),[8],3.62
same,glycan array binding signal (z-score),[9],1.07
same,glycan array binding signal (z-score),[10],-0.929
same,glycan array binding signal (z-score),[11],0.439
same,glycan array binding signal (z-score),[12],4.68
same,glycan array binding signal (z-score),[13],2.47
same,glycan array binding signal (z-score),Neu5Ac(a2-6)Gal(b1-4)Glc,-0.168
same,glycan array binding signal (z-score),[14],-0.62
same,glycan array binding signal (z-score),[15],3.02
same,glycan array binding signal (z-score),[16],2.77
